The list is not random: actives were taken first. Their share in the collection is about 3.1%.
VDR inh – Inhibitors of the vitamin D receptor (VDR): qHTS; actives 0.93% (n = 400,000); VDR-SRC2-3 peptide fluorescence polarization, 2 h; Potency, µM, without a hit: max response, negative = inhibition, usual class: inhibitors; further: potency means the concentration at half of the fitted maximal effect
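The screen uses fluorescence polarization to detect compounds that interfere with recruitment of the SRC2-3 coactivator peptide to VDR; plates are read after 2 h at room temperature.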
KAT2A inh – qHTS Assay for Inhibitors of GCN5L2 | actives 0.21% (n = 390,000) | GCN5L2 HAT assay, ThioGlo1 CoA-SH fluorescence | Histone acetyltransferase KAT2A (Homo sapiens), Q92830 | Potency, µM (titrated, usually from 58.9 µM), for inactives: top-dose activity change, negative = inhibition, hits mostly inhibitors; further: potency means the concentration at half of the fitted maximal effect
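Preincubate 20nM GCN5L2 with compound 15 min, RT → add 50uM ThioGlo1 + 75uM H3(1-25) + 70uM acetyl-CoA → read fluorescence 0 and 20 min. Primary qHTS; fluorescent artifacts likely.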
GLS inh – qHTS for Inhibitors of Glutaminase (GLS); Glutaminase kidney isoform, mitochondrial (Homo sapiens), O94925; GLS enzymatic activity, qHTS titration; Potency, µM (titrated, usually from 45.5 µM), for the others: top-dose activity change, negative = inhibition, actives largely listed as inhibitors; actives 0.21% (n = 410,000); AID 624170, 2012; further: potency means the concentration at half of the fitted maximal effect
Target sequence (O94925 whole entry, looked up, canonical isoform): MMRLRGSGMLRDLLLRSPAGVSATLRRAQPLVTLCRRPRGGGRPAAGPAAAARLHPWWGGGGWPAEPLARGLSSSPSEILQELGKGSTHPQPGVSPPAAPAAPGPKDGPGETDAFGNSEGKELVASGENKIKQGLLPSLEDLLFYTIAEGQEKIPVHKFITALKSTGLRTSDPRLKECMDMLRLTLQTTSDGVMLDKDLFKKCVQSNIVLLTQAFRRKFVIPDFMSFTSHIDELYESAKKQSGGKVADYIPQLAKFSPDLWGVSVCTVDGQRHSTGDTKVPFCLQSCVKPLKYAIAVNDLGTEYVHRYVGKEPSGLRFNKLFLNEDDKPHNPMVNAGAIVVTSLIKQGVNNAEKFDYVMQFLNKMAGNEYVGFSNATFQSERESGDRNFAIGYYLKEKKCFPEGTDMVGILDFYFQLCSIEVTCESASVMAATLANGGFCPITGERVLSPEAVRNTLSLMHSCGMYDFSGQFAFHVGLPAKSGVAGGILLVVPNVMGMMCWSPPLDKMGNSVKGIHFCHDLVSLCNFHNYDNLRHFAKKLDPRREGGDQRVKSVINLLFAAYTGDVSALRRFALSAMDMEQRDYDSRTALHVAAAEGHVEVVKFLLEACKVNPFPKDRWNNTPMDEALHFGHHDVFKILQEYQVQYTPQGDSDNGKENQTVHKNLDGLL
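Human kidney-isoform GLS in 45 mM KH2PO4 pH 8.2, 0.02% Tween-20, with compound, started with 1mM L-Glutamine (added stock). Glutamate oxidase/HRP/Amplex red coupled fluorescence read at start and after 30 min at RT.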
PLK1 PBD block – qHTS for Inhibitors of PLK1-PDB (polo-like kinase 1 - polo-box domain): Primary Screen; Serine/threonine-protein kinase PLK1 (Homo sapiens), P53350; Plk1 PBD binding of FITC phosphopeptide, fluorescence polarization; AID 720504, 2013; actives 2.8% (n = 360,000); Potency, µM, inactives show max response, negative = inhibition, actives largely listed as inhibitors; further: potency means the concentration at half of the fitted maximal effect; series mostly up to about 57 µM; nearly all actives have a fitted effect of over 65% in size
PI4K2A block – qHTS for small molecular inhibitors of PI4K2A; activity change, negative = inhibition, % at 76.9 µM; AID 1346378, 2018; actives 0.13% (n = 420,000); purified PI4K2A, ADP-Glo luminescence, 1 h; stronger effect = lower value; Phosphatidylinositol 4-kinase type 2-alpha (Homo sapiens), Q9BTU6; in the data active means activity change below about -50%; inconclusive means mostly about -30% to -49%;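 further: -100% = wells without enzyme as full effect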
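Compounds are screened against recombinant PI4K2A using PI as substrate and ATP, the latter dispensed at 300 microM. Reactions run one hour at ambient temperature before ADP-Glo detection; full inhibition defined by wells lacking enzyme.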
TbPYK confirm – qHTS of Trypanosoma Brucei Inhibitors: Confirmatory Assay for Cherry-picked Compounds. actives 67% (n = 890). shares compounds with PLK1 PBD block. AID 720569, 2013. recombinant TbPYK, Kinase-Glo ATP luminescence. Potency, µM (top dose mostly 76.9 µM), without a hit: at the highest dose activity change, negative = inhibition, actives largely listed as inhibitors; further: potency means the concentration at half of the fitted maximal effect; nearly all actives have a fitted effect of over 70% in size
TbPYK orthogonal – qHTS of Trypanosoma Brucei Inhibitors: Orthogonal Assay for Cherry-picked Compounds | shares compounds with PLK1 PBD block | recombinant TbPYK, ADP-Glo luminescence, 60 min | Potency, µM (doses to about 76.9 µM), for the others: at the top dose activity change, negative = inhibition, most hits filed as inhibitors | actives 62% (n = 890); further: potency means the concentration at half of the fitted maximal effect; nearly all actives have a fitted effect of over 75% in size
* = called active by the depositor; ? = inconclusive; / = no result shown. Unless noted, the call rests on the fitted dose curve; in most records, active means well fitted curve in the direction sought with a large enough effect; inconclusive means small, poorly fitted or top-dose-only effect, or another doubt; inactive means no such curve, though single readings can be large; an effect the other way counts as inactive or inconclusive. Unless noted, on the % scale 0 is the no-effect control and ±100 the full control effect.

SMILES | VDR inh | KAT2A inh | GLS inh | PLK1 PBD block | PI4K2A block | TbPYK confirm | TbPYK orthogonal
Nc1ncnc2c1ncn2C1CCCO1 (centres undefined) | 5% | -3% | -8% | 1% | -27 | / | /
Cc1ccc(-n2c(SCC(=O)Nc3ccccc3-c3ccccc3)nnc2-c2cccnc2)cc1 | / | / | / | / | -8 | / | /
C[N+]1(C)CCN(C[C@@](O)(c2ccccc2)C2CCCCC2)CC1 | / | / | -2% | / | / | / | /
c1cc2c(cc1CN1CCOCC1)OCO2 | -12% | -4% | 2% | -7% | -3 | 12% | -3%
Cn1c(=O)c2c(nc(SCC(=O)O)n2Cc2cc3c(cc2Cl)OCO3)n(C)c1=O | -5% | -4% | -26% | -6% | 0 | 2µM* | 4µM*
COc1cccc(CNC(=O)Cn2c(-c3ccccc3)cc(C(C)=O)c2C)c1 | / | / | / | / | -2 | / | /
CC(Oc1ccccc1Cl)C(=O)Nc1ccc(S(=O)(=O)N2CCN(C)CC2)cc1 (centres undefined) | ? | / | -8% | 19µM* | ? | ? | ?
CCOC(=O)CCSc1nc(N2CCOCC2)c2c(c1C#N)CC(C)(C)OC2 | -8% | -5% | -6% | -10% | -1 | 11µM* | 11µM*
CC1(C)Cc2c(C#N)c(NCCc3ccccc3)nc(-c3ccco3)c2CO1 | ? | -4% | -11% | ? | -6 | ? | 13µM*
CCn1c(CCNC(=O)c2cccs2)nnc1SCC(=O)c1ccc(OC)cc1 | -13% | / | 6% | ? | 3 | 0.89µM* | 14µM*
Fc1ccc(N=c2ssnc2Cl)c(F)c1 | 35µM* | 7.9µM* | ? | 1.7µM* | -8 | 28µM* | 32µM*
O=S(=O)(NCCC1=CCCCC1)c1cccc(S(=O)(=O)N2CCOCC2)c1 | -27% | -4% | ? | 2.7µM* | -3 | 0% | -6%
CCOC(=O)c1ccc(N=c2ssnc2Cl)cc1 | 16µM* | 13µM* | 13µM* | 2.1µM* | 7 | 16µM* | 16µM*
CCOC(=O)CC[C@@H]1CC[C@]2(CCCN(C(=O)c3cccnc3)C2)O1 | / | / | / | / | 1 | / | /
O=C(NCCCN1CCOCC1)c1cc(-c2cccs2)on1 | 19% | -2% | -2% | -8% | -1 | / | /
Cc1ccc(CNC(=O)c2c(-c3ccccc3Cl)noc2C)cc1 | 11% | -1% | 0% | 2% | 2 | / | /
CCCC(C)c1nnc(NC(=O)c2cc(C(=O)OC)cc([N+](=O)[O-])c2)s1 (centres undefined) | 50µM* | -22% | -16% | 6µM* | 2 | 3.5µM* | 14µM*
CCN(CC)c1ccc(C(=C2C=CC(=[N+](CC)CC)C=C2)c2ccc(S(=O)(=O)O)cc2S(=O)(=O)[O-])cc1 | 57% | / | -7% | -13% | -56* | 16µM* | 2%
COc1ccccc1NCc1nc2ccccc2n1C | / | / | / | / | -4 | / | /
Cc1ccc(-n2c(N)c(C(=O)N3CCN(C)CC3)sc2=S)cc1 | 25µM* | -21% | -4% | 3µM* | 4 | 0.63µM* | 4.5µM*
CC(C)CC1CC(=O)OC1(C)C(=O)CSc1nc2ccccc2s1 (centres undefined) | -19% | -6% | -7% | 19µM* | -2 | ? | ?
Cc1cc(C)cc(C(=O)OCCN(C)C2CN(Cc3cn(Cc4cccc(F)c4)nn3)S(=O)(=O)C2)c1 (centres undefined) | / | / | / | / | -5 | / | /
O=C1OC2(c3ccccc31)c1ccccc1-c1ccccc12 | -1% | / | -16% | -4% | 3 | / | /
O=C1c2sc3nc4n(c(=O)c3c2CCC1Br)CCCCC4 (centres undefined) | ? | -10% | -3% | -1% | -8 | 4µM* | 5.6µM*
O=C(NCO)c1cccnc1 | -15% | -17% | -5% | 6% | 1 | / | /
SMILES | VDR inh | KAT2A inh | GLS inh | PLK1 PBD block | PI4K2A block | TbPYK confirm | TbPYK orthogonal
Fc1cccc(Cc2c(-c3ccco3)nc3ccc(Cl)cn23)c1 | / | / | ? | 24µM* | -28 | -28% | ?
CCC(C(=O)OCC(=O)NC(=O)c1ccccc1)c1ccccc1 (centres undefined) | -13% | -3% | -2% | -1% | -6 | / | /
C[C@H]1[C@@H](OC(=O)NCCc2c[nH]c3ccccc23)CC[C@@]23CCCN2C(=O)CCC[C@@H]13 | / | / | / | / | -2 | / | /
O=C(CN(Cc1ccco1)C(=O)Cn1nnc(-c2ccc(F)cc2)n1)NC1CCCC1 | -6% | 4% | 3% | -4% | 8 | / | /
CN(C)c1ccc(/C=C/c2ccc3ccccc3[n+]2C)cc1 | 20% | -7% | 16% | 11% | ? | ? | 2%
O=C1c2sc3nc4ccccc4n3c2C(=O)N1c1ccccc1Cl | -4% | -25% | 6% | 12µM* | -1 | 6.3µM* | 16µM*
O=C(c1ccc2ncsc2c1)N1CCN(c2ccc(O)cc2)CC1 | 4% | 2% | -24% | -19% | -1 | 11µM* | ?
CC(=O)C1=C(C)NC(SCC(=O)c2ccccc2)=C(C#N)C1CC(C)C (centres undefined) | -15% | -3% | -6% | -26% | -4 | ? | 40µM*
Nc1nc2ccc([N+](=O)[O-])c(N)c2s1 | -14% | -8% | 0% | 11µM* | -4 | ? | 32µM*
C=CCN1CCN(C(c2ccccc2)c2nnnn2CCC(C)C)CC1 (centres undefined) | ? | 0% | ? | 2.7µM* | -5 | 4% | -4%
CCOC(=O)CCc1c(C)nc(SCC(=O)O)c(C#N)c1C | ? | -3% | -12% | -20% | 3 | 2.2µM* | 7.1µM*
NS(=O)(=O)c1ccc(N=Nc2c[nH]c(=O)c(O)c2)cc1 | ? | -10% | -6% | ? | -62* | ? | -12%
O=C(NC(=S)Nc1ccc(S(=O)(=O)N2CCCCC2)cc1)c1ccc(Cl)cc1 | -8% | -3% | 1% | -14% | -5 | / | /
CCN(C(=O)Cn1c(=O)n(-c2ccccc2)c(=O)c2ccc(C(=O)NCc3ccc4c(c3)OCO4)cc21)c1cccc(C)c1 | 3% | -15% | -3% | / | 0 | / | /
COCCn1nnnc1C(c1cc2cc(OC)c(OC)cc2[nH]c1=O)N1CCN(c2ccc(O)cc2)CC1 (centres undefined) | 2% | -1% | -19% | ? | -13 | 6.3µM* | 16µM*
CC(=O)N[C@H]1C[C@@H]2O[C@H](CO)CC[C@@H]2O[C@@H]1CCc1ccc(-c2ccc(F)cc2)cc1 | / | / | / | / | -4 | / | /
